Laboratory results reported in PMC7862700, “An all-to-all approach to the identification of sequence-specific readers for epigenetic DNA modifications on cytosine”.

Experiments:
Assay in all cases: DAPPL (digital affinity profiling via proximity ligation, sequencing); 10 mM Tris-HCl pH 7.5, 50 mM NaCl, 1 mM DTT, 4% glycerol, room temperature, 30 min; GST-TFs on glutathione beads, 16-mer random dsDNA library, 0.1% formaldehyde crosslink after washing; high values mean tight binding
Details in all cases: protein: recombinant; tags: N-terminal GST; dsDNA, one strand shown
FLI1 = biological target: T1, FLI1 (Homo sapiens, UniProt Q01543 1-452)
T1 sequence: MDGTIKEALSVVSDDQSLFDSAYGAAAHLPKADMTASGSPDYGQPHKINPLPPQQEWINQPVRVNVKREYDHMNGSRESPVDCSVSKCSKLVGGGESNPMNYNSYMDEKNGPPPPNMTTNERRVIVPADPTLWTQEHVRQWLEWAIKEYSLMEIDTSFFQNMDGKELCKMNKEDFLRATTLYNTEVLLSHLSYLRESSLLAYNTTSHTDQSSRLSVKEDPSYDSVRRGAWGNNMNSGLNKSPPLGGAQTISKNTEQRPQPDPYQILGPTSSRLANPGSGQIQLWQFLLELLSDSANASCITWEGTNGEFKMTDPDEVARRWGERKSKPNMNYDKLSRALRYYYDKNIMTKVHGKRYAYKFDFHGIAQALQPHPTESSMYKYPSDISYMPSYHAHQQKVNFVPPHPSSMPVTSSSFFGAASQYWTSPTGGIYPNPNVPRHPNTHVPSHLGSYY
Summary of the method: (§1)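 After expression in yeast as GST fusions, human transcription factors were bound to glutathione beads, DNA-barcoded and mixed with a tag-only sample. The pools were incubated with 200 nmole of a 16-mer random double-stranded DNA library in Tris/NaCl/DTT/glycerol buffer (30 min, room temperature), washed and crosslinked with 0.1% formaldehyde. Proximity ligation with BsaI/T4 ligase ran for 1 h at 37 °C, before PCR amplification and sequencing on an Illumina NextSeq500. Binding signal is a hexamer's read frequency for a factor divided by its frequency for the tag-only sample.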

GABPA = biological target: T2, GABPA (Homo sapiens, UniProt Q06546 1-454)
T2 sequence: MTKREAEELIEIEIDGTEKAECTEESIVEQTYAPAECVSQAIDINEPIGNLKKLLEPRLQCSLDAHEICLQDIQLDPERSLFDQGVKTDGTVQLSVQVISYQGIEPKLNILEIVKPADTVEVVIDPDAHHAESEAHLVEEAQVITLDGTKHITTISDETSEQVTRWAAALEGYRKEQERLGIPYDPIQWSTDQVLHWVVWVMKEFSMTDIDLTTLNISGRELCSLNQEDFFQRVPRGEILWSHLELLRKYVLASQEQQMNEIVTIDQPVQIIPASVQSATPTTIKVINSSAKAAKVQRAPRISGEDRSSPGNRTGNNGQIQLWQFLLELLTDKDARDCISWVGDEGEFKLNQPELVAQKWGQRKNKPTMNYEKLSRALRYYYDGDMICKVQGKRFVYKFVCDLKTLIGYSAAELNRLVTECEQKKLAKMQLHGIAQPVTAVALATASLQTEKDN
Summary of the method: as §1

ELF1 = ELF1 (Homo sapiens, UniProt P32519 1-619)
ELF1, sequence (P32519 whole entry): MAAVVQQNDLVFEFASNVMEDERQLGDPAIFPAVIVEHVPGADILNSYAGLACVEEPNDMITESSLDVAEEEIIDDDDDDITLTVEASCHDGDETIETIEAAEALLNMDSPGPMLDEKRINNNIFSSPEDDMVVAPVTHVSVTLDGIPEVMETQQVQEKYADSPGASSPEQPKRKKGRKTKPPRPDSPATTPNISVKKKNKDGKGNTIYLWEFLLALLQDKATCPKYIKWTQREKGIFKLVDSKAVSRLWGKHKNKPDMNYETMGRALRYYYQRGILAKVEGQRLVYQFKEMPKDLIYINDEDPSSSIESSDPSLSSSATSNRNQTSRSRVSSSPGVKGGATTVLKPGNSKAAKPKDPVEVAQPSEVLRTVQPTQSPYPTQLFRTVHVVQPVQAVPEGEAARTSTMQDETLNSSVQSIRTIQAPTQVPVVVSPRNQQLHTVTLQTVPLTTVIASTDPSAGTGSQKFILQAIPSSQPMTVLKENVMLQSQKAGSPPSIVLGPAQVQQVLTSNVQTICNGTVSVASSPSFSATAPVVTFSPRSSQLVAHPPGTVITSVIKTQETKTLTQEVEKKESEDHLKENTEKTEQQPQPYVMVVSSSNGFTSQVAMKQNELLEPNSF
Summary of the method: as §1

EHF = biological target: T3, EHF (Homo sapiens, UniProt Q9NZC4 1-300)
T3 sequence: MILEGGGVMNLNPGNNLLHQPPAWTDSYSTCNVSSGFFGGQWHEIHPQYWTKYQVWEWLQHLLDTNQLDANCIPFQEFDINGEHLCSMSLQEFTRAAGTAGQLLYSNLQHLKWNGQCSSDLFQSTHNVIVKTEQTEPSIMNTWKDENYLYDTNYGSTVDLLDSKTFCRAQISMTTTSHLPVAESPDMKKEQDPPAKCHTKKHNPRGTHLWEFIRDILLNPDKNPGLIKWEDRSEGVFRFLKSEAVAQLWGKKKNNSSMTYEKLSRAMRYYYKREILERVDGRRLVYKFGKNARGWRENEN
Summary of the method: as §1

SPIB = SPIB (Homo sapiens, UniProt Q01892 1-262)
SPIB, sequence (Q01892 whole entry): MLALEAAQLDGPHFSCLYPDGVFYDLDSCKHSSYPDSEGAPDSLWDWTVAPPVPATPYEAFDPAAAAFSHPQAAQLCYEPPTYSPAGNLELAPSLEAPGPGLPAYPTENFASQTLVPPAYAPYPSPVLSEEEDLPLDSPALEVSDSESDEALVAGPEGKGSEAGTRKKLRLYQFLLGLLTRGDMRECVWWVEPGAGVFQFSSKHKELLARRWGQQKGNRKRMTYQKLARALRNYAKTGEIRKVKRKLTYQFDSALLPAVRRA
Summary of the method: as §1

ELK3 = biological target: T4, ELK3 (Homo sapiens, UniProt P41970 1-407)
T4 sequence: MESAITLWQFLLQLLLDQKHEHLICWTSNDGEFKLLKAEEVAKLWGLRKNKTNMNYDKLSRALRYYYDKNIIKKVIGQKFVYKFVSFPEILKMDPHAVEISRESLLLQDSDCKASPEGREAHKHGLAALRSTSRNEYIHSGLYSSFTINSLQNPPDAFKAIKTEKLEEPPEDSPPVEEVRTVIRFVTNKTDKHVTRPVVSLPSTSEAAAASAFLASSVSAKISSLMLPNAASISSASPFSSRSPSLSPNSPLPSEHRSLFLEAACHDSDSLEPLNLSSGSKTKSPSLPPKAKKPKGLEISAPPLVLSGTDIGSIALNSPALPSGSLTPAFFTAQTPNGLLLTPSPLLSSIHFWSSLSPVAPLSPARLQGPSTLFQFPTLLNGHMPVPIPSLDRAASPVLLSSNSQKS
Summary of the method: as §1

ETV5 = ETV5 (Homo sapiens, UniProt P41161 1-510)
ETV5, sequence (P41161 whole entry): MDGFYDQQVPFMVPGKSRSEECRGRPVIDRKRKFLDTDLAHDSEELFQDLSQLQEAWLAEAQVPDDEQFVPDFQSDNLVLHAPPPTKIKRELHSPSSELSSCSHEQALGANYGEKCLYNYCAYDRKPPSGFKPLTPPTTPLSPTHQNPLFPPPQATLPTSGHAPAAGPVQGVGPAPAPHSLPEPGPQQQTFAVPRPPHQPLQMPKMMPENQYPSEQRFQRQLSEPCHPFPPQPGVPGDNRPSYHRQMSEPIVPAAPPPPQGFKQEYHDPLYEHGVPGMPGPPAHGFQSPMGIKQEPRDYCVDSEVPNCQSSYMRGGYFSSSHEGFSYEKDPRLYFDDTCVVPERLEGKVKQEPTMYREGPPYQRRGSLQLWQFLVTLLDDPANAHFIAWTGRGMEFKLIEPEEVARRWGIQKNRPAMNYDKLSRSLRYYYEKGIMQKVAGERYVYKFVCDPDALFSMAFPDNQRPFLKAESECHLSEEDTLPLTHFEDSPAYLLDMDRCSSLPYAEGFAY
Summary of the method: as §1

SPIC = biological target: T5, SPIC (Homo sapiens, UniProt Q8N5J4 1-248)
T5 sequence: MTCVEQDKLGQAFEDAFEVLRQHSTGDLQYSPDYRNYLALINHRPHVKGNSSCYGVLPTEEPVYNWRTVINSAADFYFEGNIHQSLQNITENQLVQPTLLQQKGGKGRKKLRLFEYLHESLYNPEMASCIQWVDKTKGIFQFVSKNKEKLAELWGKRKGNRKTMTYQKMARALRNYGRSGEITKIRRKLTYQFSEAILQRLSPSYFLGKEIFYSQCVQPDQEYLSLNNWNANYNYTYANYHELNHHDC
Summary of the method: as §1

ELF4 = ELF4 (Homo sapiens, UniProt Q99607 1-663)
ELF4, sequence (Q99607 whole entry): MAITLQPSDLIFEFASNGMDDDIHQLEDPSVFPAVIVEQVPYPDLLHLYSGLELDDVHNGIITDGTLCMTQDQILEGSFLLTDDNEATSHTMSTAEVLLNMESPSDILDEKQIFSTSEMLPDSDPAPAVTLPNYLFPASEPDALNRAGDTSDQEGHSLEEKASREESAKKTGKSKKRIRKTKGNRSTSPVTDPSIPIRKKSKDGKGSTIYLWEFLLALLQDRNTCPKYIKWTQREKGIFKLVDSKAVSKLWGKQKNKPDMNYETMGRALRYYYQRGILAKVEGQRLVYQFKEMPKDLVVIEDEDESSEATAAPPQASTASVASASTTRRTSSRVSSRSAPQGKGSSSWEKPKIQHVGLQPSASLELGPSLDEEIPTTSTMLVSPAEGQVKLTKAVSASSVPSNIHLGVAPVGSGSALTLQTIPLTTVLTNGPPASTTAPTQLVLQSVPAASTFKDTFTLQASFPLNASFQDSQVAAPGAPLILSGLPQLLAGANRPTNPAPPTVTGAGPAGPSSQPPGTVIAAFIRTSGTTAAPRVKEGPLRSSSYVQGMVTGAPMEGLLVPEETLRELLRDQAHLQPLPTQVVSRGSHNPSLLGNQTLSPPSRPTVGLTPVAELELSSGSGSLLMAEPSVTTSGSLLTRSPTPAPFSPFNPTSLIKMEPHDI
Summary of the method: as §1

ETV1 = ETV1 (Homo sapiens, UniProt P50549 1-477)
ETV1, sequence (P50549 whole entry): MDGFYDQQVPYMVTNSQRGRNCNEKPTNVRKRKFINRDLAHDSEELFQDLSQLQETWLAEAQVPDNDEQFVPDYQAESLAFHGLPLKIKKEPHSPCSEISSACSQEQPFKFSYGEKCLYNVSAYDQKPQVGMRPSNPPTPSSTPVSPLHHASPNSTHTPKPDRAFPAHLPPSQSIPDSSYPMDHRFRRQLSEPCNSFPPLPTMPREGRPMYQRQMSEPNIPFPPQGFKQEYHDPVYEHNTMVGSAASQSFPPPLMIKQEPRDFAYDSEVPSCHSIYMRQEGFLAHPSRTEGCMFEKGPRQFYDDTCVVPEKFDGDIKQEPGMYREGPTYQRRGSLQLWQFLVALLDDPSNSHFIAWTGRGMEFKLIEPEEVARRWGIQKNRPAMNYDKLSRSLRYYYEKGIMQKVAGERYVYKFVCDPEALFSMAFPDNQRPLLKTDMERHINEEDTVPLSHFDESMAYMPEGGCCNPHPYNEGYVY
Summary of the method: as §1

ETV3L = biological target: T6, ETV3L (Homo sapiens, UniProt Q6ZN32 1-361)
T6 sequence: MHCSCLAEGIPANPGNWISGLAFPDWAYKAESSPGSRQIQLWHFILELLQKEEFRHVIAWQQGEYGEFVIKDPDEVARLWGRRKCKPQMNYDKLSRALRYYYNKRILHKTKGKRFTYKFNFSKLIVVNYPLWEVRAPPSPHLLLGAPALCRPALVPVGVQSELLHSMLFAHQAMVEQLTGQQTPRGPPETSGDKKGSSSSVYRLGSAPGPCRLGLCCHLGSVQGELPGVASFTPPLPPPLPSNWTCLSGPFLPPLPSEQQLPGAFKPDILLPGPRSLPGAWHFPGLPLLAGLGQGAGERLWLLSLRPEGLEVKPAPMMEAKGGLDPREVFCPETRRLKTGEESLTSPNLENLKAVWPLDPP
Summary of the method: as §1

ETV3 = biological target: T7, ETV3 (Homo sapiens, UniProt P41162-2 1-143)
T7 sequence: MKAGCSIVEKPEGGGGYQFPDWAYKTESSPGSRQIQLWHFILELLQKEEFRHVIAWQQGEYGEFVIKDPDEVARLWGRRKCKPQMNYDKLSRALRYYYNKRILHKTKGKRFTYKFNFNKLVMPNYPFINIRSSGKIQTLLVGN
Summary of the method: as §1

ERG = biological target: T8, ERG (Homo sapiens, UniProt P11308 1-479)
T8 sequence: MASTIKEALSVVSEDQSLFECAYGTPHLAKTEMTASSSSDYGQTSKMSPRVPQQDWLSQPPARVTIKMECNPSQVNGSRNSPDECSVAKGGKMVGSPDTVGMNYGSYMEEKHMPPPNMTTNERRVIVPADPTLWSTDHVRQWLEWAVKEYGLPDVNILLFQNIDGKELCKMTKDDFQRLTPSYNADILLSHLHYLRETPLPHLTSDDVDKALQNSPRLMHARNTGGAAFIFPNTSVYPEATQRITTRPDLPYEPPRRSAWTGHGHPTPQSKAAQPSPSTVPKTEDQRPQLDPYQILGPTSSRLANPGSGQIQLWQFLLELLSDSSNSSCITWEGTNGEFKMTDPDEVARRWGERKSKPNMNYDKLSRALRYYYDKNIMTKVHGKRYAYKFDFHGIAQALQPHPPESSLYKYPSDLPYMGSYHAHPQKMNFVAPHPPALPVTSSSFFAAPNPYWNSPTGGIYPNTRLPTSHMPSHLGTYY
Summary of the method: as §1

FEV = biological target: T9, FEV (Homo sapiens, UniProt Q99581 1-238)
T9 sequence: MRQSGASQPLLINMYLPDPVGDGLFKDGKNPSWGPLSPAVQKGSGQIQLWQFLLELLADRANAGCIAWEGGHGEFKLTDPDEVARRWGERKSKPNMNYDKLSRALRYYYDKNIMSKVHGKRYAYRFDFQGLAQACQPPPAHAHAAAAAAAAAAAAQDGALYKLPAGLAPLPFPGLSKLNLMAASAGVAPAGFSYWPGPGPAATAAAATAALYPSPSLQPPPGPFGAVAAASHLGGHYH
Summary of the method: as §1

Sequence | binding signal (FLI1) | binding signal (GABPA) | binding signal (ELF1) | binding signal (EHF) | binding signal (SPIB) | binding signal (ELK3) | binding signal (ETV5) | binding signal (SPIC) | binding signal (ELF4) | binding signal (ETV1) | binding signal (ETV3L) | binding signal (ETV3) | binding signal (ERG) | binding signal (FEV)
GGACTC | 1.08 fold enrichment (6-mer frequency, TF over GST control) | 1.07 fold enrichment (6-mer frequency, TF over GST control) | 1.09 fold enrichment (6-mer frequency, TF over GST control) | 1.12 fold enrichment (6-mer frequency, TF over GST control) | 1.05 fold enrichment (6-mer frequency, TF over GST control) | 1.04 fold enrichment (6-mer frequency, TF over GST control) | 1.08 fold enrichment (6-mer frequency, TF over GST control) | 1.01 fold enrichment (6-mer frequency, TF over GST control) | 1.13 fold enrichment (6-mer frequency, TF over GST control) | 1.07 fold enrichment (6-mer frequency, TF over GST control) | 1.03 fold enrichment (6-mer frequency, TF over GST control) | 1.08 fold enrichment (6-mer frequency, TF over GST control) |  | 
AGCTGT | 1.04 fold enrichment (6-mer frequency, TF over GST control) | 1.05 fold enrichment (6-mer frequency, TF over GST control) |  |  | 1.06 fold enrichment (6-mer frequency, TF over GST control) |  | 1.02 fold enrichment (6-mer frequency, TF over GST control) | 1.15 fold enrichment (6-mer frequency, TF over GST control) | 1.02 fold enrichment (6-mer frequency, TF over GST control) |  |  | 1.07 fold enrichment (6-mer frequency, TF over GST control) | 1.01 fold enrichment (6-mer frequency, TF over GST control) | 1.04 fold enrichment (6-mer frequency, TF over GST control)
